This is an account of results in PubChem BioAssay (NCI).

Assay [1] can be described thus: NCI Yeast Anticancer Drug Screen. Data for the rad50 strain (AID 155).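 Further: 0% = growth of vehicle-only cultures of the same strain.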 Particulars: S. cerevisiae rad50 strain growth inhibition, active compounds read high. In a few lines:
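Readout: growth inhibition relative to vehicle-treated cultures. Compound exposure was carried out in a genetically defined yeast strain deficient in DNA damage repair.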

Assay [2] can be described thus: NCI Yeast Anticancer Drug Screen. Data for the mec2-1 strain (AID 157). The following applies: S. cerevisiae mec2-1 strain, active compounds read high. In a few lines:
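Mutant yeast (mec2-1) grown with compound; growth inhibition relative to vehicle control reported.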

Assay [3] in a line: NCI Yeast Anticancer Drug Screen. Data for the sgs1 mgt1 strain (AID 161).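 Further: 0% = growth of cultures given vehicle only.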 The following applies: S. cerevisiae sgs1 mgt1 strain, active compounds read high. In a few lines:
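Yeast cells carrying a defined DNA-repair defect were exposed to test compounds. Growth inhibition was measured relative to vehicle-treated controls.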

A short description of assay [4]: NCI Yeast Anticancer Drug Screen. Data for the cln2 rad14 strain (AID 165).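 Further: 0% = growth equal to vehicle treated cultures.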 Particulars: S. cerevisiae cln2 rad14 strain, active compounds read high. In a few lines:
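Readout is yeast growth inhibition versus vehicle-treated controls, using a strain with cln2 and rad14 alterations exposed to compound.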

The nature of assay [5]: NCI Yeast Anticancer Drug Screen. Data for the bub3 strain (AID 167). The following applies: S. cerevisiae bub3 mutant strain, active compounds read high. Put shortly:
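Readout: yeast growth inhibition, expressed relative to vehicle-only wells. The test organism is a mutant strain from a panel with lesions in DNA repair or checkpoint genes.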

Assay [6] can be described thus: NCI Yeast Anticancer Drug Screen. Data for the mlh1 rad18 strain (AID 175). Particulars: S. cerevisiae mlh1 rad18 strain growth inhibition, active compounds read high. In a few lines: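 Genetically defined yeast (DNA repair-deficient) exposed to compounds; growth inhibition determined relative to vehicle.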
Where [7] appears, read: at 5.0 µM (retest, dose inferred, filed as 0.5).
The mark [8] stands for this setting: at 50.0 µM (retest, dose inferred, filed as 5.0).

SMILES strings stand for the structures. This is part of a sample that, as a whole, favours compounds with a hit. Of some 79,000 tested, about 15% had one in any assay. Unmarked numbers belong to inactive results. Activity calls are given as the source filed them. No stated cut-off is given here; in the data, active means growth inhibition above about 70%; inactive means the rest.

In the case of `CC(C)c1cccc2sc(NC(=O)C(=O)C(C#N)c3cccc4ccccc34)nc12` (stereo not given), the growth inhibition in assay [1] (setting [7]) is 0%; in assay [1] (setting [8]), 14%; in assay [1] (at 50.0 µM), 19.2%; in assay [2] (setting [7]), 3%; in assay [2] (setting [8]), 15%; in assay [2] (at 50.0 µM), -9.55%. In addition, the growth inhibition in assay [3] (setting [7]) is 2%; in assay [3] (setting [8]), 10%; in assay [3] (at 50.0 µM) it was 0.25%; in assay [4] (setting [7]), 3%; in assay [4] (setting [8]), 8%; in assay [4] (at 50.0 µM) it was 13.2%. The growth inhibition in assay [5] (setting [7]) is 3%; in assay [5] (setting [8]), 5%; in assay [5] (at 50.0 µM) it was 5.05%; in assay [6] (setting [7]), 3%; in assay [6] (setting [8]) it was 9%; in assay [6] (at 50.0 µM) it was 12.2%.
Consider `CC(NCCO)c1ccc2ccccc2c1` (stereo not given), for which the growth inhibition in assay [1] (setting [7]) is 0%; in assay [1] (setting [8]), 8%; in assay [1] (at 50.0 µM), 2.15%; in assay [2] (setting [7]), 3%; in assay [2] (setting [8]), -4%; in assay [2] (at 50.0 µM), -13.2%. Besides, the growth inhibition in assay [3] (setting [7]) is -10%; in assay [3] (setting [8]), -6%; in assay [3] (at 50.0 µM), 2.3%; in assay [4] (setting [7]) it was 3%; in assay [4] (setting [8]), -3%; in assay [4] (at 50.0 µM) it was 30.7%. For the same molecule, the growth inhibition in assay [5] (setting [7]) was 3%; in assay [5] (setting [8]) it was -1%; in assay [5] (at 50.0 µM), -14.9%; in assay [6] (setting [7]), -1%; in assay [6] (setting [8]) it was 8%; in assay [6] (at 50.0 µM), -3.8%.
For `CCOc1c(N=Nc2ccccc2Cl)c(C)nn1C(=S)S`, the growth inhibition is -9% in assay [1] (setting [7]); 36% in assay [1] (setting [8]); 89.3% (active) in assay [1] (at 50.0 µM); -15% in assay [2] (setting [7]); 9% in assay [2] (setting [8]); 80.7% (active) in assay [2] (at 50.0 µM). The growth inhibition in assay [3] (setting [7]) was 8%; in assay [3] (setting [8]) it was 4%; in assay [3] (at 50.0 µM) it was 77.3% (active); in assay [4] (setting [7]), -42%; in assay [4] (setting [8]), -6%; in assay [4] (at 50.0 µM), 92.2% (active). The growth inhibition in assay [5] (setting [7]) was -20%; in assay [5] (setting [8]) it was 17%; in assay [5] (at 50.0 µM), 74% (active); in assay [6] (setting [7]), -23%; in assay [6] (setting [8]), 40%; in assay [6] (at 50.0 µM), 96% (active).
`CC12OC1C(=O)c1ccccc1C2=O` (stereo not given): the growth inhibition was 4% in assay [1] (setting [7]); 85% (active) in assay [1] (setting [8]); 88.5% (active) in assay [1] (at 50.0 µM); 15% in assay [2] (setting [7]); 93% (active) in assay [2] (setting [8]); 92.1% (active) in assay [2] (at 50.0 µM). The growth inhibition in assay [3] (setting [7]) is 9%; in assay [3] (setting [8]) it was 87% (active); in assay [3] (at 50.0 µM) it was 89.9% (active); in assay [4] (setting [7]) it was 19%; in assay [4] (setting [8]), 65%; in assay [4] (at 50.0 µM), 57.6%. Moreover, the growth inhibition in assay [5] (setting [7]) is 9%; in assay [5] (setting [8]), 96% (active); in assay [5] (at 50.0 µM), 90.9% (active); in assay [6] (setting [7]), -2%; in assay [6] (setting [8]), 95% (active); in assay [6] (at 50.0 µM), 81.6% (active).
Consider `Cc1[nH]c2ccccc2c1-c1ccccc1`, for which the growth inhibition in assay [1] (setting [7]) was -126%; in assay [1] (setting [8]), 98% (active); in assay [1] (at 50.0 µM) it was 99.5% (active); in assay [2] (setting [7]), -48%; in assay [2] (setting [8]) it was 99% (active); in assay [2] (at 50.0 µM), 99.6% (active). The growth inhibition in assay [3] (setting [7]) was -65%; in assay [3] (setting [8]), 98% (active); in assay [3] (at 50.0 µM), 99.5% (active); in assay [4] (setting [7]), -53%; in assay [4] (setting [8]), 99% (active); in assay [4] (at 50.0 µM) it was 99% (active). Further, the growth inhibition in assay [5] (setting [7]) is -62%; in assay [5] (setting [8]), 98% (active); in assay [5] (at 50.0 µM), 99.4% (active); in assay [6] (setting [7]), -122%; in assay [6] (setting [8]), 98% (active); in assay [6] (at 50.0 µM), 99.5% (active).
For `c1nc(N2CCOCC2)c2[nH]cnc2n1`, the growth inhibition in assay [1] (setting [7]) was 5%; in assay [1] (setting [8]), -5%; in assay [1] (at 50.0 µM) it was 22.1%; in assay [2] (setting [7]), -1%; in assay [2] (setting [8]), -7%; in assay [2] (at 50.0 µM), 8.05%. In addition, the growth inhibition is 0% in assay [3] (setting [7]); 4% in assay [3] (setting [8]); 12.2% in assay [3] (at 50.0 µM); -1% in assay [4] (setting [7]); -13% in assay [4] (setting [8]); 36.5% in assay [4] (at 50.0 µM). Also, the growth inhibition in assay [5] (setting [7]) was -2%; in assay [5] (setting [8]) it was 8%; in assay [5] (at 50.0 µM), -5.75%; in assay [6] (setting [7]), 5%; in assay [6] (setting [8]), 5%; in assay [6] (at 50.0 µM), 17.4%.
For the molecule `O=C(COc1ccc(Cl)c(Cl)c1)Nc1ccc[n+](Cc2ccc(Cl)c(Cl)c2)c1`, the growth inhibition in assay [1] (setting [7]) was -15%; in assay [1] (setting [8]), 99% (active); in assay [1] (at 50.0 µM), 99.6% (active); in assay [2] (setting [7]) it was 1%; in assay [2] (setting [8]), 100% (active); in assay [2] (at 50.0 µM), 99.5% (active). Moreover, the growth inhibition was 13% in assay [3] (setting [7]); 99% (active) in assay [3] (setting [8]); 99.5% (active) in assay [3] (at 50.0 µM); 2% in assay [4] (setting [7]); 99% (active) in assay [4] (setting [8]); 99.2% (active) in assay [4] (at 50.0 µM). Moreover, the growth inhibition is 2% in assay [5] (setting [7]); 99% (active) in assay [5] (setting [8]); 99.3% (active) in assay [5] (at 50.0 µM); 39% in assay [6] (setting [7]); 99% (active) in assay [6] (setting [8]); 98.8% (active) in assay [6] (at 50.0 µM).
For `CNc1c(C(=O)Nc2ccccc2)c(=O)n(C)c(=O)n1C`, the growth inhibition was 99% (active) in assay [1] (setting [7]); 99% (active) in assay [1] (setting [8]); 62.9% in assay [1] (at 50.0 µM); 100% (active) in assay [2] (setting [7]); 99% (active) in assay [2] (setting [8]); 81% (active) in assay [2] (at 50.0 µM). Also, the growth inhibition was 99% (active) in assay [3] (setting [7]); 99% (active) in assay [3] (setting [8]); 32.8% in assay [3] (at 50.0 µM); 99% (active) in assay [4] (setting [7]); 99% (active) in assay [4] (setting [8]); 2.3% in assay [4] (at 50.0 µM). For the same molecule, the growth inhibition in assay [5] (setting [7]) is 99% (active); in assay [5] (setting [8]), 99% (active); in assay [5] (at 50.0 µM), 90.8% (active); in assay [6] (setting [7]), 99% (active); in assay [6] (setting [8]), 99% (active); in assay [6] (at 50.0 µM), 74.5% (active).
`C[N+](C)(CCCCCCOc1c(Br)cc(Br)cc1Br)Cc1ccc(Br)o1`: the growth inhibition was 71% (active) in assay [1] (setting [7]); 99% (active) in assay [1] (setting [8]); 99.5% (active) in assay [1] (at 50.0 µM); 38% in assay [2] (setting [7]); 100% (active) in assay [2] (setting [8]); 99.8% (active) in assay [2] (at 50.0 µM). The growth inhibition in assay [3] (setting [7]) is 84% (active); in assay [3] (setting [8]) it was 100% (active); in assay [3] (at 50.0 µM) it was 99.8% (active); in assay [4] (setting [7]), 40%; in assay [4] (setting [8]) it was 99% (active); in assay [4] (at 50.0 µM) it was 99.2% (active). Besides, the growth inhibition is 61% in assay [5] (setting [7]); 99% (active) in assay [5] (setting [8]); 99.8% (active) in assay [5] (at 50.0 µM); 83% (active) in assay [6] (setting [7]); 99% (active) in assay [6] (setting [8]); 99.7% (active) in assay [6] (at 50.0 µM).
For the molecule `Cc1cc(SCC(=O)c2ccc(Br)cc2)cc(C)[o+]1`, the growth inhibition was -14% in assay [1] (setting [7]); 80% (active) in assay [1] (setting [8]); 94.5% (active) in assay [1] (at 50.0 µM); 4% in assay [2] (setting [7]); 95% (active) in assay [2] (setting [8]); 95% (active) in assay [2] (at 50.0 µM). The growth inhibition in assay [3] (setting [7]) was 20%; in assay [3] (setting [8]) it was 81% (active); in assay [3] (at 50.0 µM), 91.5% (active); in assay [4] (setting [7]), -42%; in assay [4] (setting [8]) it was 75% (active); in assay [4] (at 50.0 µM) it was 90% (active). The growth inhibition in assay [5] (setting [7]) was -5%; in assay [5] (setting [8]), 95% (active); in assay [5] (at 50.0 µM) it was 93.1% (active); in assay [6] (setting [7]), -8%; in assay [6] (setting [8]), 92% (active); in assay [6] (at 50.0 µM), 95.1% (active).
